# Bioassay records (PubChem)
# In the library only some 3.6% were active in any assay of this set; here they are far more common.
# Bead autofluor = counter-screen for toxin protease inhibitors: compound fluorescence. AID 624483. fluorescence intensity (no concentration beside the values). compound autofluorescence counterscreen, microsphere flow cytometry; hits give high values. actives 3.1% (n = 360,000); in the data active = fluorescence intensity above about 16000; inconclusive = no clear call, values can overlap the other calls
# BoNT-F LC inh = BoNT F light chain protease inhibition; Multiplex microsphere protease cleavage assay, flow cytometry; AID 588497; actives 0.22% (n = 360,000); inhibition, % at 10 µM; in the data active = inhibition above about 35%, passing the limit was not always enough; inconclusive = no clear call, values can overlap the other calls; also: plate controls were buffer without enzyme for full effect and enzyme alone for no effect
# BoNT A protease = inhibitors of Botulinum neurotoxin A light chain protease; multiplex microsphere protease substrate cleavage, flow cytometry; inhibition, % at 10 µM; actives 0.17% (n = 360,000); AID 588499; also: plate controls were buffer without enzyme for full effect and enzyme alone for no effect
# Anthrax LF prot = inhibitors of Bacillus anthracis lethal factor protease. P15917. inhibition, % at 10 µM. multiplex microsphere protease cleavage assay, LF. actives 0.12% (n = 360,000); also: plate controls were buffer without enzyme for full effect and enzyme alone for no effect
# MazF activator = increases E. coli MazEF RNase cleavage of RNA. FAM/BHQ RNA-DNA oligo cleavage fluorescence, 5 h. AID 504720. actives 0.32% (n = 350,000). activation, % at 20 µM. P0AE70; in the data active = activation above about 50%
# Target sequence (P0AE70 whole entry, looked up): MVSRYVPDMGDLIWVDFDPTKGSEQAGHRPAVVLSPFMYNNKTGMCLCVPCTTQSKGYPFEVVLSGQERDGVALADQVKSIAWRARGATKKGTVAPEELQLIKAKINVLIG
# * marks the source's active call; other numbers are inactive results; ? = inconclusive; . = no result shown. Rule as the data show it, unless noted: active = inhibition above about 30%; inconclusive = no clear call, values can overlap the other calls; inactive = below that.
SMILES,Bead autofluor,BoNT-F LC inh,BoNT A protease,Anthrax LF prot,MazF activator
CCOc1ccc(S(=O)(=O)NN)cc1,3874,-2,0,-3,50*
CCCOc1ccc(C(=O)N2CCCC2)cc1OC,19871*,-1,?,1,0
Cc1ccc(S(=O)(=O)NCC(=O)NC2CCCC2)cc1,23092*,-1,-2,0,-4
COc1cc(C(=O)O)ccc1OCc1c(C)noc1C,21283*,-2,-1,0,-1
COc1cccc(C(O)c2ncc(-c3cccc4ccccc34)[nH]2)c1 (configuration not stated),3356,-1,0,-5,.
COc1ccc(NC(=O)C2CC(c3cc(OC)c(OC)c(OC)c3)=NO2)cc1OC (configuration not stated),21486*,1,5,-2,-2
C=C1C(=O)C2=CC1CCC(=O)C1(C)CCC(OC(C)=O)C(C)(C)C1CC2O (configuration not stated),3978,-7,0,-6,12
Cc1ccc(C2=NCC(=O)N(CC(=O)N3CCCCC3)c3sc(C)c(C)c32)cc1,23432*,-4,?,0,7
COc1ccc(-c2cc(C(=O)N3CCN(c4ccccc4F)CC3)c3ccccc3n2)c(OC)c1,5128,6,2,0,-9
Cc1cc2c(s1)NC(=O)CN=C2c1cccs1,19677*,0,?,-1,5
Cc1ccc(S(=O)(=O)N2CCOCC2)cc1NC(=O)COC(=O)c1ccc(Br)cc1,3455,-10,0,-3,3
CC(C)Oc1cccc(C(=O)Nc2ccc(Br)cc2F)c1,1886,10,1,0,-12
c1coc(Cn2c(SCc3nc4ccccc4[nH]3)nnc2-c2cccs2)c1,18667*,3,2,1,1
O=C(O)C(c1ccccc1)C1(O)CC2CCC1C2 (configuration not stated),3868,0,0,-6,2
CCOc1ncccc1C(=O)Nc1ccc2c(c1)OCCCO2,4730,2,3,3,-4
CCCCOc1ccc(C(=O)Nc2ccc(S(=O)(=O)Nc3cc(C)on3)cc2)cc1OC,2487,-8,0,5,56*
Cc1ccc(N2CC(C(=O)Nc3ccc(N(C)C)cc3)CC2=O)cc1C (configuration not stated),19991*,-2,1,-3,-3
COc1ccc(CCN(C)Cc2c(F)cccc2F)cc1OC,23473*,-2,?,-2,3
COc1ccc(S(=O)(=O)N2CCC(C(=O)NCCC(=O)Nc3cccc(Cl)c3)CC2)cc1,6090,-2,-1,-2,5
CCc1ccc(Nc2ncc3c(n2)CC(C)(C)CC3=O)cc1,4521,?,0,-17,7
COc1ccc(Cn2ccnc2)cc1[N+](=O)[O-],2583,-6,-1,0,11
CC1=Nc2ccccc2/C1=C\c1nc(-c2ccccc2)oc1O,2897,-120,21,-26,-4
COC(=O)c1cnn(C(=O)c2cc(OC)ccc2Br)c1N,23297*,-2,1,-2,-8
Cc1nc2ccc([N+](=O)[O-])cc2nc1C,4052,-7,-1,-3,5
CC(C)N1C(=O)CCC1C(=O)NCCc1ccccc1 (configuration not stated),23958*,0,-1,1,6
SMILES,Bead autofluor,BoNT-F LC inh,BoNT A protease,Anthrax LF prot,MazF activator
Cc1ccc(C(c2nnnn2C(C)(C)C)N2CCC(C)CC2)cc1 (configuration not stated),20278*,4,2,-6,-2
O=C(CCc1ccccc1)Nc1cccnc1Cl,3754,66*,5,?,2
COc1ccc(C2c3ccc4ccccc4c3Oc3ncn(CCCN(C)C)c(=N)c32)cc1 (configuration not stated),3568,-24,-2,3,50*
CN(CC(=O)Nc1ccc(F)c(F)c1F)C(=O)C1CCCC1,8986,-1,1,1,2
C=CCn1c(N)c(C(=O)NCCC2=CCCCC2)sc1=S,16404*,-4,-1,-5,-3
CCCCOC(=O)c1ccc(NC(=O)c2ccoc2C)cc1,20473*,1,0,-4,-5
Cc1ccc(C)c(N2N=C(C(=O)OCC(=O)N(C)c3ccccc3)CCC2=O)c1,.,.,.,.,4
CC(C)OC(=O)c1c(NC(=O)CCn2nnc3ccccc32)sc2c1CCCC2,20341*,-2,?,1,-11
COCCn1c(N)c(C(=O)OCc2ccccc2)c2nc3ccccc3nc21,20725*,-2,-1,2,8
CN(C)CCCNCCCNC(=O)/C(=N\O)c1ccccn1,22814*,-3,?,0,2
CS(=O)(=O)N1CCN(c2ccc(NC(=O)c3ccc(-c4ccc(Cl)cc4)o3)cc2)CC1,17675*,-10,-6,-2,13
COc1ccc(S(=O)(=O)Nc2cc(C(=O)NCCC(C)C)ccc2N2CCOCC2)cc1,23444*,-3,-1,0,-9
NC(=O)CSc1nnc(-c2cccc(S(=O)(=O)N3CCCCC3)c2)o1,3280,-5,0,5,7
COc1ccc(Nc2nc(-c3cccc([N+](=O)[O-])c3)nc3ccccc23)c(OC)c1,2211,-11,0,1,-7
CC(C)N1CCC1(C)C(=O)Nc1ccccc1OC(F)F (configuration not stated),4263,0,0,0,.
Oc1cc(O)cc(/C=C/c2ccc(O)c(O)c2)c1,5597,-16,-1,-2,118*
O=C(c1ccc2c(=O)n(Cc3ccc(Cl)cc3)c(=S)[nH]c2c1)N1CCOCC1,5054,2,1,-4,0
COc1ccc(C(=O)Nc2cc(C(C)=O)c(/C=C/N(C)C)oc2=O)cc1,16251*,0,1,1,-166
O=S1(=O)N=C(Nc2nncs2)c2ccccc21,22257*,3,?,-4,1
CCn1c(SC(=O)NC2CCCCC2)nnc1-c1cccs1,16821*,-1,-1,-3,2
CCN(C(=O)COC(=O)/C=C/c1ccc(OC)c(OC)c1)c1c(N)n(Cc2ccccc2)c(=O)[nH]c1=O,3942,-15,-1,-12,5
Cc1cccc2nc(Cn3c(=O)n(CCC(=O)NCc4ccco4)c(=O)c4sccc43)cc(=O)n12,20173*,9,10,-2,-1
CCCCCCCCCCOC(=O)CCN1CC1,4248,-4,0,1,-11
O=C1C(Cc2ccccc2)Nc2ncnc(N3CCCCC3)c2N1Cc1ccc(Cl)cc1 (configuration not stated),3830,7,0,4,-9
CCN1CCN(CC(=O)N2c3ccccc3CC2C)CC1 (configuration not stated),24267*,-4,-3,0,-12
COc1cccc(NC(=O)CN2C(=O)C3(OCCCO3)c3ccccc32)c1,22688*,1,?,-3,-1
COc1ccc(-c2csc(C(C)(O)c3cccc(F)c3)n2)cn1 (configuration not stated),3801,4,0,6,.
CCOc1ccccc1CNC(=O)c1ccc(NC(=O)C2=CSCCO2)cc1,5132,-2,-1,0,7
